Source: PubChem
PREPL inhibitor: inhibitors of human prolyl oligopeptidase-like enzyme PREPL; Q4J6C6; recombinant PREPL, fluorescence polarization activity-based probe; inhibition, % at 5.96 µM; 0.68% of 320,000 active;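 further: 0% = enzyme with DMSO and 100% = wells lacking enzyme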
Target sequence (Q4J6C6 whole entry, looked up): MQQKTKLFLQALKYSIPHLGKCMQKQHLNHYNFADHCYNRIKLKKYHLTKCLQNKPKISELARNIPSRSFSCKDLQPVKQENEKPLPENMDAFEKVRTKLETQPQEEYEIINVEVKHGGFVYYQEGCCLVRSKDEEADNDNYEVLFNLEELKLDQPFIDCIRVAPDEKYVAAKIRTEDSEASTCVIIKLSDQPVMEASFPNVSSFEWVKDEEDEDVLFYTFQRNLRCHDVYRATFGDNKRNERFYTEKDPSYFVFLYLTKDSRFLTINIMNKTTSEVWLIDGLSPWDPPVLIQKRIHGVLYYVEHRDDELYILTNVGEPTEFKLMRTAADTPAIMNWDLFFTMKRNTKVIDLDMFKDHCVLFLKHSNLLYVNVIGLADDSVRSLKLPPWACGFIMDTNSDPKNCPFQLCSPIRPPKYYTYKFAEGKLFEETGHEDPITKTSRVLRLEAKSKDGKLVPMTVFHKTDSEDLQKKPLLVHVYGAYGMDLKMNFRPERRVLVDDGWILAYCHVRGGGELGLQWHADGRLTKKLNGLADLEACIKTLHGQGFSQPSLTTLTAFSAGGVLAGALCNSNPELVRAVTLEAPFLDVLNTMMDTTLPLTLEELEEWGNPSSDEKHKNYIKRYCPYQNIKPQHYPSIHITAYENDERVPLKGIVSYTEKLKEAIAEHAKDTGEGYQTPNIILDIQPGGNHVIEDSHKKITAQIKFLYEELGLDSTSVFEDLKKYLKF
NadD block: blocks S. aureus nicotinate mononucleotide adenylyltransferase. purified NadD enzyme, colorimetric absorbance read-out. inhibition, % at 20 µM. 0.78% of 360,000 active; in the data active means inhibition above about 26%
PP5 primary: blocks human protein phosphatase 5 activity; P53041; purified PP5c, OMFP substrate fluorescence; inhibition, % at 6.7 µM; 0.18% of 320,000 active; AID 1987;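 active means inhibition above the campaign's mean inhibition across all tested compounds plus 3 SD, cut at about 9.5% in these data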;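 further: 0% = DMSO only and 100% = 100 µM cantharidin control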
Rpn11 inh: blocks the human proteasome subunit Rpn11 | 0.59% of 360,000 active | AID 588493 | human 26S proteasome, Ub4-pepOG fluorescence polarization; 20S core pre-blocked with epoxomicin | inhibition, % at 20 µM;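 active means inhibition at 20 µM, scaled to each plate's controls, above about 33%, limit read from the data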
PP1 inh: blocks human PP1-alpha phosphatase, a PP5 counter-screen. purified PP1alpha, OMFP fluorescence. inhibition, % at 6.7 µM. 0.9% of 320,000 active. P62136;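 active means inhibition above the mean inhibition of all tested compounds plus 3 SD, computed separately for each screening campaign, cut at about 15% in these data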
PREPL confirm: confirmation of human PREPL enzyme inhibitors | shares compounds with PREPL inhibitor | recombinant PREPL, fluorescence polarization activity probe | inhibition, % at 5.96 µM | 67% of 2,000 active;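 further: 0% = protein with DMSO and 100% = wells lacking protein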
Active calls of the source: *; / = no result shown. Compounds with a hit are over-represented: about 2.4% of the library has one in this group of screens. Unless noted, no stated cut-off is given here; in the data, active means inhibition above about 43%; inactive means the rest.

SMILES | PREPL inhibitor | NadD block | PP5 primary | Rpn11 inh | PP1 inh | PREPL confirm
O=C(CSc1ncccc1C(=O)O)c1ccc2ccccc2c1 | 18 | 1 | -1 | 0 | -1 | /
O/N=C/c1ccccc1Oc1ccc(Cl)cc1 | -3 | -2 | 4 | -4 | -2 | /
O=C(c1cc([N+](=O)[O-])ccc1Cl)N1CCN(c2ccc([N+](=O)[O-])cc2)CC1 | 65* | -10 | 0 | 1 | -4 | 58*
O=C1C(NS(=O)(=O)c2ccccc2)=C(N2CCN(c3ccc(F)cc3)CC2)C(=O)c2ccccc21 | 59* | 5 | 3 | -7 | 8 | 61*
C[C@H](CO)N1C[C@H](C)[C@@H](CN(C)S(C)(=O)=O)Oc2ccc(NC(=O)CCN3CCOCC3)cc2C1=O | 10 | 1 | / | -3 | / | /
O=C(C[n+]1ccc(/C=C/c2ccccc2)cc1)c1ccc2c(c1)OCCO2 | 63* | -4 | 2 | 22 | 4 | 43
Cc1cc(C)cc(N(CCC#N)C(=O)COC(=O)CCc2c[nH]c3ccccc23)c1 | 46* | -6 | 4 | 1 | -4 | 39
COc1cc(-c2nnc(-c3ccncc3)o2)ccc1OCc1ccccc1 | 44* | 7 | 3 | 0 | 11 | 43
CC(C)Cc1nnc(NC(=O)c2cc([N+](=O)[O-])ccc2N2CCOCC2)s1 | 5 | -1 | 3 | 2 | -2 | /
CC(=O)Nc1ccc2c(c1)nc1n2CCOC1 | 10 | -5 | 4 | -6 | -3 | /
CN1CCN(C(=O)C2=C[C@@H](c3ccc4c(c3)OCO4)C[C@@H](OCc3ccc(CO)cc3)O2)CC1 | 45* | -5 | -6 | -4 | 7 | 54*
COCCNc1nc(Nc2ccc(C(=O)OC)cc2)c2sccc2n1 | / | -7 | / | -7 | / | /
CCc1ccccc1NC(=O)CN1CCN(C(=O)c2cccc(-n3cnnn3)c2)CC1 | 65* | 1 | -1 | 1 | -4 | 6
Cc1cccc(OCCn2c(-c3ccco3)nc3ccccc32)c1 | 10 | 3 | 2 | 0 | 3 | /
COc1ccccc1CNC(=O)COC(=O)Cn1cnc2c1c(=O)n(C)c(=O)n2C | / | 0 | / | 2 | / | /
COc1cc(C(=O)N2CCCN(C)CC2)cc(OC)c1C | 8 | -1 | -1 | -2 | 1 | /
C[C@H]1CN([C@@H](C)CO)C(=O)Cc2cc(NC(=O)CCN3CCOCC3)ccc2O[C@@H]1CN(C)Cc1ccc(Oc2ccccc2)cc1 | 53* | -4 | / | -3 | / | 54*
Cc1ccccc1NC(=O)Cc1nc(COC(=O)c2ccc(O)cc2O)cs1 | 6 | -3 | 4 | 2 | 0 | /
O=C(O)c1ccccc1-c1ccccc1C(=O)Nc1ccc2oc(=O)c3ccccc3c2c1 | / | 1 | / | 5 | / | /
Cc1ccc(NC(=O)CSc2nc(=O)n(Cc3ccncc3)c3c2CCC3)c(C)c1 | 5 | 3 | 0 | -7 | -1 | /
N#Cc1cccc(NC(=O)CSc2nnc(C3CC3)n2C2CC2)c1 | 76* | -3 | 1 | 0 | -2 | 2
CC(=O)c1cccc(-c2ccnc3c2CC(C(=O)NCc2ccncc2)O3)c1 (stereo not drawn) | / | -8 | / | -2 | / | /
CC(C)OC(=O)c1cc2c(ccn2C)n1CC(=O)N1CCC(Cc2ccccc2)CC1 | 44* | 3 | 0 | 8 | 1 | 38
C=CCC1CCCCC1=C(C#N)c1ccccc1 (stereo not drawn) | / | -1 | / | 0 | / | /
Nc1nn(-c2ccccc2)c(N)c1N=Nc1ccc2c(c1)OCO2 | 60* | 0 | 5 | -3 | 0 | 60*
SMILES | PREPL inhibitor | NadD block | PP5 primary | Rpn11 inh | PP1 inh | PREPL confirm
O=C(N1CCCCC1)N1CCN(C(c2ccccc2)c2ccccc2)CC1 | 22 | -4 | 3 | 7 | 1 | /
CC(C)=C1SC(N2CCN(c3ccc(C)cc3)CC2)=NC1=O | 50* | -3 | -3 | -4 | -2 | 45*
CCN1CCc2nc(N)sc2C1 | 0 | -2 | 2 | 4 | -5 | /
Cc1cc(Br)ccc1NC(=O)CNC(=O)CNc1cccc([N+](=O)[O-])c1 | 8 | -1 | 2 | -5 | -3 | /
O=C(COc1cccc(Cl)c1)Nc1ccc(N2CCOCC2)cc1 | 46* | 1 | 3 | -1 | -2 | 47*
O=C(CNc1ccc2ccccc2c1)N/N=C/c1ccc(OC(=O)/C=C/c2ccco2)cc1 | -21 | 25 | 2 | 8 | 5 | /
CN(C)c1ccc(NC(=O)Cn2cc3c(n2)CCCC3)cc1 | 69* | 7 | -1 | 11 | -4 | 69*
CN1CCN(C(=O)C2=C[C@@H](c3ccc(C(F)(F)F)cc3)C[C@@H](OCc3ccc(CO)cc3)O2)CC1 | 59* | -8 | 1 | 5 | -1 | 59*
CCC(c1nnnn1-c1c(C)cccc1C)N1CCCN(Cc2ccc(F)cc2)CC1 (stereo not drawn) | / | -9 | / | / | / | /
CCOc1cc(/C=C2\C(=N)N3N=C(N4CCCCC4)SC3=NC2=O)ccc1OC(=O)c1ccco1 | 51* | 24 | 4 | 18 | 10 | 59*
CSc1nnc(-c2ccncc2)n1/N=C/c1cn(-c2ccccc2)nc1-c1ccc(Cl)cc1 | 6 | 3 | 3 | -10 | -2 | /
CC(C)C(=O)Nc1ccc(NC(=S)NC(=O)c2cc3ccccc3o2)cc1 | 5 | -5 | 3 | -3 | -4 | /
O=C1N/C(=C/c2ccc(N3CCOCC3)cc2)C(=O)N1Cc1ccc(F)cc1 | 48* | -6 | 4 | 0 | 0 | 75*
O=C1NC[C@@H](CCCCN2C[C@H](Cc3ccc(O)cc3)N(CCc3ccc(O)cc3)C(=O)C2=O)N(CCc2ccc(O)cc2)C1=O | / | 9 | / | / | / | /
CC(C)NC(=O)c1sc(=S)n2c1[nH]c(=O)c1ccc(C(=O)NCCc3ccc(Cl)cc3)cc12 | 70* | 23 | 2 | 22 | 0 | 80*
Cc1ccccc1OCCCC(=O)Nc1ccc(N2CCOCC2)cc1 | 50* | 0 | 3 | -3 | -1 | 34
COc1cccc(N2CCN(C(=O)C3CCN(C(=O)Nc4ccccc4)CC3)CC2)c1 | / | 3 | / | -12 | / | /
COc1cc2cc3c(N)c(C(=O)NCc4ccco4)sc3nc2cc1OC | 46* | 15 | 3 | 4 | 1 | 57*
Oc1nc(Nc2ccccc2)sc1/C=C1\C=Nc2ccccc21 | 59* | 1 | 1 | 11 | 2 | 63*
COc1ccc(NC(=O)CC(C)=O)c(OC)c1 | / | -1 | / | 8 | / | /
N#CC1=C(N)N(c2ccccc2)C(c2ccccc2)C1(C#N)C#N (stereo not drawn) | 46* | -8 | 4 | -2 | 3 | 19
CCCN(CCC)C(=O)CSc1nc2n[nH]c(C)c2c(=N)n1-c1ccc(OCC)cc1 | 55* | -4 | 5 | -4 | 4 | 41
COc1ccc(N2C3=C(CC4=C2CC(C)(C)CC4=O)C(=O)CC(C)(C)C3)cc1 | -2 | 9 | 4 | -1 | -4 | /
CCN(C(=O)CSc1nc(C)nc2sc3c(c12)CCC3)C1CCS(=O)(=O)C1 (stereo not drawn) | 54* | 6 | / | -4 | / | 37
